From PubChem BioAssay AID1159580 (chemical genetic matrix, 2015)
Where “and” joins values, the source holds several entries; their conditions need not be identical. Equal entries are not always repeated. About 2,000 (36%) of roughly 5,500 compounds were called active. Inconclusive results (about 18%) are left out. No stated cut-off is given here; in the data, active means normalized growth mostly below about 0.91 (no sharp cut-off); inconclusive means no clear call, values can overlap the other calls; inactive means mostly above about 0.92. Some of the results follow.

Test: chemical genetic growth profiling, strain panel (AID 1159580);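 further: tested at 20 µM; growth read once vehicle control cultures reached saturation at 30 °C; 1 = growth at the plate median or of vehicle wells; lower values mean less growth of the strain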
Details: S. cerevisiae deletion strains, growth OD

Measured: normalized growth

O=c1cccc2n1CC1CC2CN2CCCC[C@@H]12 (some centres undefined)
inactive: locus YAL013W, strain DEP1, active compounds read low 0.999 | locus YAL021C, strain ccr4, active compounds read low 0.999 | locus YAL026C, strain drs2, active compounds read low 0.983 | locus YAL030W, strain snc1, active compounds read low 0.979 | locus YBL061C, strain skt5, active compounds read low 0.983 | locus YBR009C, strain hhf1, active compounds read low 0.947 | locus YBR021W, strain FUR4, active compounds read low 1.01 | locus YBR023C, strain chs3, active compounds read low 0.974 | locus YBR171W, strain sec66, active compounds read low 0.974 | locus YBR229C, strain ROT2, active compounds read low 0.953 | locus YBR231C, strain swc5, active compounds read low 0.97 | locus YBR279W, strain paf1, active compounds read low 0.988 | locus YCL011C, strain gbp2, active compounds read low 0.983 | locus YCL016C, strain dcc1, active compounds read low 0.976 | locus YCL029C, strain bik1, active compounds read low 0.974 | locus YCL061C, strain MRC1, active compounds read low 0.985 | locus YCL069W, strain vba3, active compounds read low 0.98 | locus YCR088W, strain abp1, active compounds read low 0.973 | locus YDL005C, strain med2, active compounds read low 0.982 | locus YDL035C, strain GPR1, active compounds read low 1 | locus YDL040C, strain nat1, active compounds read low 0.961 | locus YDL074C, strain BRE1, active compounds read low 1.01 | locus YDL101C, strain DUN1, active compounds read low 0.992 | locus YDL134C, strain PPH21, active compounds read low 0.989 | locus YDL185W, strain tfp1, active compounds read low 0.971 | locus YDL192W, strain arf1, active compounds read low 0.99 | locus YDR001C, strain nth1, active compounds read low 0.968 | locus YDR069C, strain doa4, active compounds read low 0.982 | locus YDR101C, strain arx1, active compounds read low 1.03 | locus YDR137W, strain rgp1, active compounds read low 0.994 | locus YDR150W, strain NUM1, active compounds read low 0.992 | locus YDR159W, strain sac3, active compounds read low 0.938 | locus YDR162C, strain NBP2, active compounds read low 0.987 | locus YDR195W, strain ref2 0.946 | locus YDR297W, strain sur2, active compounds read low 0.977 | locus YDR318W, strain mcm21, active compounds read low 0.978 | locus YDR334W, strain swr1, active compounds read low 0.978 | locus YDR335W, strain msn5, active compounds read low 0.987 | locus YDR388W, active compounds read low 0.985 | locus YDR392W, strain spt3, active compounds read low 0.876 | locus YDR502C, strain sam2, active compounds read low 0.981 | locus YEL003W, strain gim4, active compounds read low 0.985 | locus YEL037C, strain rad23, active compounds read low 0.983 | locus YEL061C, strain CIN8 (second series), active compounds read low 0.974 | locus YEL061C, strain CIN8, active compounds read low 0.991 | locus YER015W, strain faa2, active compounds read low 0.976 | locus YER016W, strain bim1, active compounds read low 0.971 | locus YER110C, active compounds read low 0.972 | locus YER111C, strain swi4, active compounds read low 0.977 | locus YER155C, strain BEM2 (second series), active compounds read low 0.973 | locus YER155C, strain BEM2, active compounds read low 1 | locus YER167W, strain BCK2, active compounds read low 0.987 | locus YFR010W, strain ubp6, active compounds read low 0.972 | locus YGL078C, strain dbp3, active compounds read low 0.991 | locus YGL086W, strain mad1, active compounds read low 1.04 | locus YGL167C, strain pmr1, active compounds read low 0.968 | locus YGL173C, strain kem1, active compounds read low 0.981 | locus YGL227W, strain vid30, active compounds read low 0.974 | locus YGL240W, strain doc1, active compounds read low 0.962 | locus YGL248W, strain PDE1, active compounds read low 0.986 | locus YGL253W, strain hxk2, active compounds read low 0.982 | locus YGR135W, strain pre9, active compounds read low 0.982 | locus YGR229C, strain SMI1, active compounds read low 0.993 | locus YGR252W, strain gcn5, active compounds read low 0.968 | locus YHR013C, strain ard1, active compounds read low 0.928 | locus YHR027C, strain rpn1, active compounds read low 0.982 | locus YHR030C, strain SLT2, active compounds read low 0.996 and 1.02 | locus YHR079C, strain IRE1 (second series), active compounds read low 0.986 | locus YHR079C, strain IRE1, active compounds read low 1.02 | locus YHR094C, strain hxt1, active compounds read low 0.967 | locus YHR129C, strain ARP1, active compounds read low 0.983 | locus YHR142W, strain chs7, active compounds read low 1 | locus YHR200W, strain rpn10, active compounds read low 0.975 | locus YIL066C, strain RNR3, active compounds read low 0.987 | locus YIL073C, strain SPO22, active compounds read low 0.967 | locus YIL125W, strain kgd1, active compounds read low 0.986 | locus YIR030C, strain dcg1, active compounds read low 0.984 | locus YJL092W, strain hpr5, active compounds read low 0.981 | locus YJL095W, strain BCK1 (second series), active compounds read low 0.978 | locus YJL095W, strain BCK1, active compounds read low 1 and 1.01 | locus YJL115W, strain asf1, active compounds read low 0.988 | locus YJL129C, strain trk1, active compounds read low 0.982 | locus YJL134W, strain LCB3, active compounds read low 0.983 | locus YJL154C, strain vps35, active compounds read low 0.98 | locus YJL164C, strain tpk1, active compounds read low 0.984 | locus YJL166W, strain qcr8, active compounds read low 1.01 | locus YJL168C, strain set2, active compounds read low 0.99 | locus YJL187C, strain SWE1 (second series), active compounds read low 0.995 | locus YJL187C, strain SWE1, active compounds read low 0.99
